Source: ChEMBL document CHEMBL3433997, “St. Jude Leishmania screening dataset” (2016)

The compounds below were run against Solute carrier family 2, facilitated glucose transporter member 1 (Homo sapiens) (UniProt P11166) (assay: ST_JUDE_LEISH: Cytotoxicity at 2uM final concentration against transgenic Leishmania Mexicana promastigotes LmGLUT1 that are glucose transport deficient and complemented with the human glucose transporter GLUT1. Activity is measured by DNA content using SYBR green in vitro).
Chain of Solute carrier family 2, facilitated glucose transporter member 1 (Homo sapiens) (P11166 whole entry): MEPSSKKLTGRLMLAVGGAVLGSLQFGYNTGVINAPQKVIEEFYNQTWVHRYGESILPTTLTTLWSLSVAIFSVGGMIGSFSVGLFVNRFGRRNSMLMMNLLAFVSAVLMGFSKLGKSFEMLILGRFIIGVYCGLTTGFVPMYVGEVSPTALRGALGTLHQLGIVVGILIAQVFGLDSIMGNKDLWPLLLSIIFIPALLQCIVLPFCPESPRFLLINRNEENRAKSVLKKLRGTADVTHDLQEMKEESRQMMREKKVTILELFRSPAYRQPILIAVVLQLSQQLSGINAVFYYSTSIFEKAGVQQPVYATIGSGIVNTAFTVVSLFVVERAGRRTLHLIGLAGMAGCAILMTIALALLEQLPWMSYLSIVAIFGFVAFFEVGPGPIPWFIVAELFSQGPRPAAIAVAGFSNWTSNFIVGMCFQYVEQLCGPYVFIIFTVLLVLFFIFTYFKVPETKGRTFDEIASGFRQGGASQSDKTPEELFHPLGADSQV
Type: functional

SMILES	inhibition
COc1cc(NCC2(CNCc3cn(Cc4ccccc4)c4ccccc34)CCCCC2)nc2ccccc12	-0.66%
CO/C(=C\C=C\c1cc2cc(Cl)c(Cl)cc2[nH]1)C(=O)NCCCN1CCCC[C@@H]1C	3.54%
COc1ccc(NC(=O)Nc2cccc(-c3cccc(-c4nc5cc(F)ccc5[nH]4)c3)c2)cc1	1.35%
CCCc1cc(Cc2cnc(N)nc2N)cc2c1OC(C)C2C (stereo not given)	8.26%
CN1CCC(C(=O)Nc2ccc(-c3ccc(-c4nc5ccccc5[nH]4)cc3)cc2)CC1	2.95%
COc1ccc(CN2CCC(Oc3cccc(NC(=O)c4ccc(C(F)(F)F)cc4)c3)CC2)cc1	0.69%
O=C(Nc1ccc(OC2CCN(Cc3ccc(F)cc3)C2)c(Cl)c1)c1cccs1 (stereo not given)	2.66%
CC(C)OC(=O)c1ccccc1S(N)(=O)=O	15.3%
c1cncc(Oc2ccc(Nc3ccnc4cc(-c5cccc(CNCCN6CCOCC6)c5)ccc34)cc2)c1	0.19%
Cc1cnccc1/C=C/c1cccc(OCCCN2CCc3ccc(S(C)(=O)=O)cc3CC2)c1	2.21%
Cc1cc(Nc2nc(Nc3cccc(Cl)c3)nc3ccccc23)n[nH]1	10.5%
COc1cc(Nc2nccc(N3CCC(NC(=O)c4cccc(NC(C)=O)c4)C3)n2)cc(OC)c1OC (stereo not given)	0.31%
CCCCN1CC[C@@H](CCC(O)c2cc(OCCC)nc3ccc(OC)cc23)[C@@H](CC)C1 (stereo not given in full)	-0.6%
COc1ccccc1-c1ccc(CNC(=O)C(CN2CCN(C)CC2)c2ccccc2)cc1 (stereo not given)	2.94%
O=C(/C=C/c1ccc(Cl)c(Cl)c1)NCCCCCN1CCCC(CNC(=O)c2sc3ccccc3c2Cl)C1 (stereo not given)	-1.59%
Cc1ccnc(NC(c2ccc(Cl)c([N+](=O)[O-])c2)c2ccc3cccnc3c2O)c1 (stereo not given)	0.43%
O=c1cc(NCCCNCc2cccc(Oc3ccccc3)c2)[nH]c2ccccc12	4.28%
Cc1cc(-c2nc3ccc(N4CCN(C)CC4)cc3[nH]2)nn1Cc1cc(Cl)ccc1OCC(C)C	1%
O=C1CCCN1CCCNCc1cccc(-c2cccc(-c3nc4cc(C(F)(F)F)ccc4[nH]3)c2)c1	4.47%
CNC(=O)c1ccccc1Nc1nc(Nc2ccc(C(=O)O)cc2)ncc1Cl	-1.75%

SMILES	inhibition
Cc1ccc(N2C(=O)C3C(C2=O)C2(c4ccccc4)C(=O)C3(c3ccccc3)C(c3ccccc3)=C2c2ccccc2)cc1 (stereo not given)	0.73%
NC(=O)c1cccc(C(=O)Nc2cccc(-c3csc(-c4nc5ccccc5[nH]4)c3)c2)c1	2.68%
NCCCNc1nc(Nc2ccc(C(F)(F)F)cc2F)c2c(=O)[nH]ccc2n1	3.4%
O=C(CCCCCNC(=O)c1ccc(O)c(-c2ccc(Cl)c(Cl)c2)c1)NCCN1CCOCC1	4.35%
CCCc1ccccc1OCC(O)CN(C1CCCC1)C1CCCC1 (stereo not given)	6.36%
FC(F)(F)c1cccc(Nc2nc3nonc3nc2NC2C3CC4CC(C3)CC2C4)c1 (stereo not given)	3.05%
COc1cc(-c2cnc(N)c(-c3nc4ccccc4[nH]3)c2)cc(OC)c1OC	5.26%
CCOC(=O)c1cnc2c(C(F)(F)F)cccc2c1Nc1ccc(O)cc1	10.8%
CNC(=O)c1c(NC(=O)c2cccs2)sc2c1CCCC2	1.2%
Cc1ccc2[nH]c(NC#N)nc2c1	0.53%
O=C(NCCCCCN1CCC(c2c[nH]c3ccccc23)CC1)c1ccc(-c2ccccc2)nc1	2.41%
CCN1CCc2c1cc(C(=O)N[C@@H](Cc1ccccc1)[C@H](O)CNC(C)(C)c1cccc(C(F)(F)F)c1)cc2N1CCCCS1(=O)=O	5.34%
CC(C)Sc1nc2c(c(=O)n1CCc1ccccc1)C1(CCCCC1)Cc1ccccc1-2	-1.26%
CCOc1ccc(Cc2c(C)nc3nc(N)nc(N)c3c2C)cc1	29.1%
CC(C)NCc1ccc(-c2ccc(NC(=O)c3ccc(C#N)cc3)cc2)cc1	3.05%
CCCCCCCN1CCC(CCNc2ccnc3ccc(OC)cc23)CC1	0.51%
COC(=O)c1ccc(CC(C)NCC(O)c2ccc(C(O)CNC(C)Cc3ccc(C(=O)OC)cc3)cc2)cc1 (stereo not given)	-0.44%
CC(=O)Nc1ccc(C(=O)Nc2cccc(-c3ccc(-c4nc5cc(C(F)(F)F)ccc5[nH]4)cc3)c2)cn1	2.59%
Cc1[nH]c(C)c(-c2ccc(-c3ccccc3)nc2)c(=O)c1Br	-0.2%
CCN(CC)/C(=N/C(=N)NCc1cccc(Cl)c1)NCCCCCCN/C(=N\C(=N)NCc1cccc(Cl)c1)N(CC)CC	4.23%
